Compound activity: PubChem, National Center for Advancing Translational Sciences (NCATS)
Most compounds without a hit are left out; they make up all but 7.5% or so of the library.
ELG1 genotox = induces genotoxicity in HEK293T cells with luciferase-tagged ELG1 | HEK293T ELG1-luciferase reporter, luminescence, 16 h | Potency, µM (titrated, usually from 46 µM), for inactives: top-dose activity change, positive = activation, usual class: activators | actives 1.3% (n = 330,000) | AID 504466; also: % of control where 0% means no effect; nearly all actives have a fitted effect of over 60% in size
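Genotoxicity was scored as increased ELG1-luciferase reporter signal, measured by ONE-Glo luminescence (30 min, room temperature). Compound or vehicle exposure of the HEK293T reporter cells lasted 16 hr at 37°C.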
SMN2 splice up = SMN2 splice variant enhancement; HEK293 SMN2-luciferase splicing reporter, luminescence, 30-36 h; actives 2.8% (n = 210,000); Potency, µM (titrated, usually from 46.1 µM), inactives show at the top dose activity change, positive = activation, most hits filed as activators; also: % of control where 0% means no effect; nearly all actives have a fitted effect of over 55% in size
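HEK293 cells carry an SMN2 minigene-luciferase reporter in which exon 7 inclusion puts luciferase in frame. Cells were seeded at 2000 cells/well, attached for 10-12 hours, then exposed to compounds for 30-36 hours at 37C before ONE-Glo luminescence.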
Luc counter = counter-screen: inhibitors of Kinase-Glo firefly luciferase; Q27757; Kinase-Glo luciferase, ATP luminescence, 8 min; Potency, µM (top dose mostly 38.3 µM), for inactives: at the highest dose activity change, negative = inhibition, most hits filed as inhibitors; actives 0.28% (n = 200,000); AID 1379; also: % is scaled to controls: 0 for no effect and ±100 for the full control effect; nearly all actives have a fitted effect of over 60% in size
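Kinase-Glo luciferase light output from ATP and luciferin was measured with 10 uM ATP, within the enzyme's linear range. Buffer: 50 mM imidazole pH 7.2, 50 mM KCl, 7 mM MgCl2, 0.01% Tween 20, 0.05% BSA; luminescence read after 8 min at ambient temperature.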
NPC1 prom act = NPC1 promoter activation; actives 2.4% (n = 320,000); Potency, µM (doses to about 9.22 µM), for the others: at the top dose activation, most hits filed as activators; Huh7 NPC1 promoter luciferase reporter, 24 h; also: % of control where 0% means no effect; nearly all actives have a fitted effect of over 60% in size
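Readout is luciferase luminescence, reflecting NPC1 promoter activation in stably transfected Huh7 cells after 24 h compound exposure at 37 °C in reduced-serum medium with 10% FBS.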
Rab9 promoter act = Rab9 promoter activation. Huh7 Rab9 promoter-luciferase reporter, luminescence, 24 h. Potency, µM (top dose mostly 9.22 µM), inactives show at the highest dose activation, negative = inhibition, actives largely listed as activators. actives 2.8% (n = 320,000); also: % of control where 0% means no effect; nearly all actives have a fitted effect of over 60% in size
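Quantitative HTS format; Huh7 Rab9-luciferase reporter cells (1500/well) receive compound 2 h post-plating, incubate 24 h at 37 °C, then get luciferase reagent for 10 min before luminescence reading.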
FLuc modulator = counter-screen for miR-21 project: firefly luciferase inhibitors or activators | actives 6.9% (n = 360,000) | purified FLuc, Km substrates, luminescence inhibition | Potency, µM (highest dose often 57.5 µM), for the others: at the highest dose activity change, negative = inhibition, most hits filed as inhibitors | AID 588342 | P08659;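 also: plate controls were vehicle for no effect and reference inhibitor for full effect; nearly all actives have a fitted effect of over 55% in size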
Target sequence (P08659 whole entry, looked up): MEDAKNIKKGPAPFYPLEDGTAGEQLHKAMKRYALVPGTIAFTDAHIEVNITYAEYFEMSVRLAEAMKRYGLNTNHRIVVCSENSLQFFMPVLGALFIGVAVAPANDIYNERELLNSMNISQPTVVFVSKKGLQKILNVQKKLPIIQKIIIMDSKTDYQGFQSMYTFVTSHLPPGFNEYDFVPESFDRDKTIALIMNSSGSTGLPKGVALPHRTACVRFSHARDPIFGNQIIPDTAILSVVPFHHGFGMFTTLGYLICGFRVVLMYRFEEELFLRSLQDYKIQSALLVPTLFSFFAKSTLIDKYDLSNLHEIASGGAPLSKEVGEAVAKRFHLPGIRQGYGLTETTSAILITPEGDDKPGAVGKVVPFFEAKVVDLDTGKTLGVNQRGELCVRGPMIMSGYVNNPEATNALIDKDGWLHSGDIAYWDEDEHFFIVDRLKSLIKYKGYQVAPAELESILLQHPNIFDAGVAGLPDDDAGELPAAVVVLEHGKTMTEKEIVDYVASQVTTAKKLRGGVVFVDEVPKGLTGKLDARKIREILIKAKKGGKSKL
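Biochemical qHTS of compounds, final roughly 60 µM downward over six points, against 10 nM purified firefly luciferase using Km concentrations of substrates (10 uM D-luciferin, 10 uM ATP) in Tris acetate pH 7.5 buffer; luminescence output.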
Numbers without * were called inactive; u = inconclusive; x = no result given; [ ] = dose if it differs, or a comment. Calls follow the shape of the dose curve; as a rule, active = well fitted curve in the direction sought with a large enough effect; inconclusive = small, poorly fitted or top-dose-only effect, or another doubt; inactive = no such curve, though single readings can be large; an effect the other way counts as inactive or inconclusive. Potency is read from the fitted curve at half-maximal effect.

SMILES	ELG1 genotox	SMN2 splice up	Luc counter	NPC1 prom act	Rab9 promoter act	FLuc modulator
COCCN(CCOC)c1nc(-c2ccc(C)cc2)nc2ccccc12	-4%	x	x	21%	29%	13µM*
C/C(=N/NC(=O)c1cnccn1)c1ccncc1	4%	2%	-1%	0%	16%	-4%
CC(=O)O[C@H]1CC[C@@]2(C)C(=CC[C@@H]3[C@@H]4CC[C@H](c5cc(C(F)(F)F)n(C(C)=O)n5)[C@]4(C)CC[C@@H]32)C1	x	-16%[9.22 µM]	-1%[7.66 µM]	x	x	x
C/C(=N/NC(=O)c1ccncc1)c1c[nH]c2ccccc12	3%	-5%	-2%	-2%	2%	-7%
CCOc1ccc(-c2cc(C(=O)NCCCN3CCCC3)c3ccccc3n2)cc1	13%	x	x	2%	1%	12µM*
COc1ccc(Cc2nc3ccc(C(=O)N4CCOCC4)cc3o2)cc1	18µM*	x	x	3.2µM*	4µM*	13µM*
COc1ccc(NC(=O)Cc2coc3cc(C)c(C(C)C)cc23)cc1S(=O)(=O)N1CCOCC1	1%	-70%	2%	-1%	-14%	u
O=C(COC(=O)c1ccncc1)c1ccc(Br)cc1	-2%	x	-1%	-1%	-4%	7.6µM*
COC(=O)N/N=C1\CCCc2ccccc21	0%	18%	-1%	1%	1%	1%
Cc1cc(-c2ccccc2)nc(N/N=C/c2ccco2)n1	7%	13%	-2%	u	u	12µM*
Cc1c(/C=N/Nc2nc3ccccc3[nH]2)c2ccccc2n1C	u	x	x	u	u	11µM*
COc1ccc(S(=O)(=O)Nc2ccc(-c3ccc4nncn4n3)cc2)c(OC)c1	1%	x	x	-4%	-1%	3%
O=C(O)CSC(=S)N1CCCC1	-2%	x	x	-2%	-2%	-3%
Nc1ccc(O)cc1C(=O)OCC(=O)c1ccc(C2CCCCC2)cc1	u	-30%	-1%	-6%	3%	2.7µM*
COc1cccc(C(=O)NC2C(=O)N3C(C(=O)O)=C(COC(C)=O)CSC23)c1 (stereo unspecified)	0%	x	x	0%	-2%	21µM*
CC1CCCCC1NC(=S)Nc1ccc(SC(F)F)cc1 (stereo unspecified)	-13%	u	-3%	5%	9%	21µM*
C/C(=N/NC(=O)c1ccc2c(c1)OCO2)c1ccc(Br)s1	u	x	x	u	3.5µM*	0%
O=C(COC(=O)c1ccccc1F)NC1CCCC1	1%	x	x	-2%	-1%	24µM*
S=C(Nc1ccccc1)Nc1ccc(Br)cn1	3%	-24%	1%	-8%	4%	-1%
CC(C)Cn1c(=S)[nH]c2cc(Cl)ccc21	-10%	6%	-1%	-1%	-5%	-10%
Cc1cccc(N(Cc2cc3ccccc3[nH]c2=O)C(=O)c2cccc(Cl)c2)c1	x	-1%	x	x	x	-2%
C#CCn1c(S(=O)(=O)Cc2ccccc2Cl)nc(-c2ccccc2)c1-c1ccccc1	-5%	5.6µM*	3%	-3%	-5%	6%
O=C(/C=C/c1c(F)cccc1Cl)Nc1nc2ccccc2[nH]1	u	7.1µM*	-8%	3.2µM*	2.8µM*	-19%
Cc1csc2nc(CSc3nc4ccccc4o3)c(Br)n12	2.9µM*	u	-5%	3.5µM*	2.5µM*	8.5µM*
O=C(Nc1nccs1)c1cc(Cl)nc2ccccc12	-4%	x	x	-4%	1%	-4%
CN(C)S(=O)(=O)c1cccc(NC(=S)NC23CC4CC(CC(C4)C2)C3)c1	-17%	x	x	-1%	-1%	2%
Cc1nc(-c2cc(-c3ccc(Cl)cc3)no2)cs1	u	x	x	1.1µM*	0.56µM*	1.2µM*
Cc1ccc(/C(N)=N/OC(=O)c2ccc(F)cc2)cc1	10µM*	u	-4%	16%	15%	4.8µM*
Cc1ccc(NC(=O)COc2ccc3c(c2)OCO3)c(Cl)c1	u	x	x	2.8µM*	u	1.5µM*
Cc1cc(OCCCn2c(CCNC(=O)C3CCCCC3)nc3ccccc32)ccc1Cl	x	-4%	x	x	x	u
